Laboratory results: the supplement of paper PMC6555819

Columns and labels:
Test in all cases: PBM binding z-score (relative to random genomic background probes); higher = stronger binding; sequences stand for … in GC…GCGATTGACAGCGTAGAATGAAGG
[1] = tested on: PPARg:RXRa DBDmut IVT, anti-RXR (DBD mutation: RXRa K156A/R161A, NR concentration 270 nM, RXRa partner concentration 90 nM)
Summary of the method: (§1)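 Binding z-scores were set against random background probes. The data came from custom Agilent 4×180K protein-binding microarrays carrying double-stranded probes with 34-nt variable regions, incubated 1 h with ligand-free nuclear receptor dimers. Partner-specific antibodies detected binding, and scanned fluorescence was regression-normalized.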

[2] = tested on: PPARg:RXRa IVT, anti-PPARg (NR concentration 270 nM, RXRa partner concentration 90 nM)
Summary of the method: as §1

[3] = tested on: PPARg DBDmut:RXRa IVT, anti-PPARg (DBD mutation: PPARg1 K132A/R137A, NR concentration 270 nM, RXRa partner concentration 90 nM)
Summary of the method: as §1

[4] = tested on: PPARg DBDmut IVT, anti-PPARg (DBD mutation: PPARg1 K132A/R137A, NR concentration 270 nM)
Summary of the method: as §1

[5] = tested on: PPARg homodimer (NR concentration 180 nM)
Summary of the method: as §1

[6] = tested on: PXR:RXRa (NR concentration 270 nM, RXRa partner concentration 90 nM)
Summary of the method: as §1

[7] = tested on: PXR homodimer (NR concentration 270 nM)
Summary of the method: as §1

[8] = tested on: RARa:RXR (NR concentration 270 nM, RXRa partner concentration 90 nM)
Summary of the method: as §1

[9] = tested on: RARa homodimer (NR concentration 270 nM)
Summary of the method: as §1

[10] = tested on: RARb:RXRa (NR concentration 270 nM, RXRa partner concentration 90 nM)
Summary of the method: as §1

[11] = tested on: RARb homodimer (NR concentration 270 nM)
Summary of the method: as §1

[12] = tested on: RARg:RXRa (NR concentration 270 nM, RXRa partner concentration 90 nM)
Summary of the method: as §1

[13] = tested on: RARg homodimer (NR concentration 270 nM)
Summary of the method: as §1

[14] = tested on: RXRa DBDmut IVT, anti-RXR (DBD mutation: RXRa K156A/R161A, NR concentration 90 nM)
Summary of the method: as §1

[15] = tested on: RXRa homodimer (NR concentration 180 nM)
Summary of the method: as §1

[16] = tested on: THRa:RXRa (NR concentration 90 nM, RXRa partner concentration 90 nM)
Summary of the method: as §1

[17] = tested on: THRa homodimer (NR concentration 90 nM)
Summary of the method: as §1

[18] = tested on: VDR homodimer (NR concentration 270 nM)
Summary of the method: as §1

| Sequence | PBM binding z-score [1] | PBM binding z-score [2] | PBM binding z-score [3] | PBM binding z-score [4] | PBM binding z-score [5] | PBM binding z-score [6] | PBM binding z-score [7] | PBM binding z-score [8] | PBM binding z-score [9] | PBM binding z-score [10] | PBM binding z-score [11] | PBM binding z-score [12] | PBM binding z-score [13] | PBM binding z-score [14] | PBM binding z-score [15] | PBM binding z-score [16] | PBM binding z-score [17] | PBM binding z-score [18] |
| --- | --- | --- | --- | --- | --- | --- | --- | --- | --- | --- | --- | --- | --- | --- | --- | --- | --- | --- |
| CAAACTAGATCAAGAGGTCAAAGTCCGCTTCCCG | 2.78 | 3.67 | 0.521 | 0.139 | 2.25 | 5.07 | 1.99 | 5.22 | 1.44 | 4.06 | 4.71 | 4.84 | 3.96 | 1.69 | 5.73 | 3.93 | 1.67 | 3.23 |
| GCTATCAGTTGAAAGGGCAACCGAATGATTCTCG | 0.18 | 0.3 | -0.111 | -0.549 | 0.562 | 0.584 | -0.393 | 1.25 | -0.381 | 2.07 | 1.81 | 1.22 | 1.28 | 0.45 | 1.26 | 0.693 | -0.411 | -0.03 |
| ACAGACGGGTGAGTGAAGGTAACTCAGCTGGACG | -0.0722 | 0.467 | 2.8e-05 | -1.31 | 0.113 | -0.343 | -0.231 | 0.0341 | -0.176 | 0.0932 | 0.0268 | -0.0676 | 0.0149 | -0.71 | 0.204 | 1.45 | -0.184 | -0.714 |
| GCAGACAGGTGAAACGCAGGTAACTCAGGGTGGC | 0.989 | 0.639 | -1.03 | -0.587 | -0.666 | -0.437 | -0.625 | 0.284 | -0.853 | 0.575 | 0.13 | 0.712 | 0.0344 | -0.777 | 0.519 | 1.42 | -0.615 | -0.666 |
| ATATGTAGGTTAGCTGGTGTCATTCAGACTAGGC | 6.77 | 6.16 | 2.14 | 1.6 | 1.06 | 1.65 | 0.392 | 1.44 | 0.23 | 0.987 | 0.884 | 0.888 | 0.979 | 0.243 | 0.936 | 2.52 | -0.1 | 0.617 |
| AATACAGTGTCACTAGGCCAGAGTAGGTACGAAT | 1.71 | 3.04 | 0.806 | 0.257 | 0.169 | -0.342 | -0.144 | -0.182 | -0.0529 | 1.06 | 0.565 | 0.553 | 0.864 | 0.0246 | 0.185 | 0.145 | -0.314 | 0.0225 |
| CCTTACGGGTCTCGAGGTTATAGCACGACGAGCG | -0.507 | 0.298 | -0.399 | -0.982 | 0.167 | 0.396 | -0.353 | 0.806 | -0.452 | 0.666 | 0.421 | 0.66 | 0.422 | -0.815 | 1.27 | 1.05 | -0.08 | 0.435 |
| CCTAGCTGGTCAGGAGGTCACACACCGGATATGA | 0.695 | 2.85 | 0.353 | 0.266 | 3.15 | 4.2 | 0.691 | 4.65 | 0.568 | 3.67 | 4.31 | 5.14 | 4.44 | 0.548 | 4.69 | 3.36 | 2.01 | 2.14 |
| GCAGACTGGTGAAACGCAGGTAACTCAGGGTGGC | -0.965 | -0.728 | -0.431 | -1.07 | -1.3 | -0.855 | -0.855 | -0.718 | -1.39 | -0.689 | -1.13 | -0.789 | -0.946 | -1.05 | -0.735 | 0.213 | -0.648 | -1.15 |
| CAAACTAGGTCACAGAGGTCATAGTCCGTGCGTA | 8.64 | 9.13 | 4.61 | 1.67 | 6.77 | 6.52 | 12.2 | 7.31 | 3.54 | 5.27 | 5.33 | 6.83 | 7.33 | 3.4 | 7.32 | 4.76 | 3.22 | 7.02 |
| CCGACTGGGGCATAGGGTTACCATAAGCCAGCCC | 2.48 | 3.41 | -0.334 | -1.39 | 0.589 | 0.141 | -0.597 | 0.817 | -1.05 | 1.25 | 0.968 | 1.34 | 0.885 | -1.32 | 1.21 | 0.957 | -0.244 | -1.05 |
| TGACCAAGGTGAAAGGTCGTTGATGCACGCCTTG | 2.01 | 4.8 | 0.518 | -0.282 | 1.58 | 3.75 | -0.00693 | 5.22 | -0.166 | 3.03 | 2.49 | 4.18 | 2.09 | 0.0698 | 5.72 | 3.35 | 0.487 | 1.31 |
| CCTCGGAGAACAACAGGAGGTCAGAGCTGCCAGA | -0.197 | -0.0712 | -1.48 | -1.85 | 1.77 | 1.71 | 0.361 | 2.04 | 0.98 | 2.01 | 2.85 | 1.99 | 1.83 | 0.121 | 1.86 | 2.02 | 0.641 | 0.996 |
| ATCTCTAGGTAAGACTCAGTTCACTGAAGAACGC | 1.88 | 1.2 | 0.951 | 1.23 | 0.997 | 1.71 | 1.12 | 1.01 | 0.789 | 0.577 | 0.746 | 0.678 | 0.541 | 0.822 | 0.497 | 1.29 | 0.792 | 2.32 |
